Compound activity (PubChem)
A selection: hits, their analogues and other compounds. The true share with any hit is near 11%.
HEK cytotox = kills HEK 293 cells | hit rate 6.6% among 94,000 | AID 1345083 | HEK 293 viability, ATP luminescence (CellTiter-Glo), 48-72 h | Potency, µM (titrated, usually from 115 µM), usual class: inhibitors; further: nearly all actives have a fitted effect of over 60% in size
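Cytotoxicity was scored by loss of ATP-coupled luminescence (CellTiter-Glo) in HEK 293 cells. Compound treatment ran 48 or 72 hr at 37 degree Celsius, 5% CO2, 95% humidity.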
Luciferase inh = blocks purified firefly luciferase enzyme activity | purified P. pyralis luciferase, luminescence, biochemical | Potency, µM (doses to about 115 µM), hits mostly inhibitors | hit rate 2.5% among 76,000; further: nearly all actives have a fitted effect of over 65% in size
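FLuc 10nM, D-luciferin 10uM, ATP 10uM, Mg acetate 10mM, Tris acetate pH 7.5, Tween/BSA; cpd qHTS; enzyme added last; CCD luminescence.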
NIH3T3 tox = NIH 3T3 cell cytotoxicity | NIH 3T3 viability, CellTiter-Glo ATP luminescence, 48-72 h | Potency, µM (titrated, usually from 96.7 µM), actives largely listed as inhibitors | hit rate 4.3% among 94,000 | AID 1345082; further: nearly all actives have a fitted effect of over 55% in size
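First NIH 3T3 cells are plated at 400 cells/well; next compound is pinned in; then plates incubate 48 or 72 hr at 37 °C; finally CellTiter-Glo is added and luminescence read after 10 min.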
hNpr1 antagonist = blocks ANP-stimulated signaling of human Npr1 receptor. P16066. HEK293 hNpr1 GloSensor cGMP, ANP-stimulated luminescence. Potency, µM (highest dose often 46.3 µM), actives largely listed as inhibitors. hit rate 1.6% among 76,000. AID 1347048; calls by dose curve; further: nearly all actives have a fitted effect of over 60% in size
Target sequence (P16066 whole entry, looked up): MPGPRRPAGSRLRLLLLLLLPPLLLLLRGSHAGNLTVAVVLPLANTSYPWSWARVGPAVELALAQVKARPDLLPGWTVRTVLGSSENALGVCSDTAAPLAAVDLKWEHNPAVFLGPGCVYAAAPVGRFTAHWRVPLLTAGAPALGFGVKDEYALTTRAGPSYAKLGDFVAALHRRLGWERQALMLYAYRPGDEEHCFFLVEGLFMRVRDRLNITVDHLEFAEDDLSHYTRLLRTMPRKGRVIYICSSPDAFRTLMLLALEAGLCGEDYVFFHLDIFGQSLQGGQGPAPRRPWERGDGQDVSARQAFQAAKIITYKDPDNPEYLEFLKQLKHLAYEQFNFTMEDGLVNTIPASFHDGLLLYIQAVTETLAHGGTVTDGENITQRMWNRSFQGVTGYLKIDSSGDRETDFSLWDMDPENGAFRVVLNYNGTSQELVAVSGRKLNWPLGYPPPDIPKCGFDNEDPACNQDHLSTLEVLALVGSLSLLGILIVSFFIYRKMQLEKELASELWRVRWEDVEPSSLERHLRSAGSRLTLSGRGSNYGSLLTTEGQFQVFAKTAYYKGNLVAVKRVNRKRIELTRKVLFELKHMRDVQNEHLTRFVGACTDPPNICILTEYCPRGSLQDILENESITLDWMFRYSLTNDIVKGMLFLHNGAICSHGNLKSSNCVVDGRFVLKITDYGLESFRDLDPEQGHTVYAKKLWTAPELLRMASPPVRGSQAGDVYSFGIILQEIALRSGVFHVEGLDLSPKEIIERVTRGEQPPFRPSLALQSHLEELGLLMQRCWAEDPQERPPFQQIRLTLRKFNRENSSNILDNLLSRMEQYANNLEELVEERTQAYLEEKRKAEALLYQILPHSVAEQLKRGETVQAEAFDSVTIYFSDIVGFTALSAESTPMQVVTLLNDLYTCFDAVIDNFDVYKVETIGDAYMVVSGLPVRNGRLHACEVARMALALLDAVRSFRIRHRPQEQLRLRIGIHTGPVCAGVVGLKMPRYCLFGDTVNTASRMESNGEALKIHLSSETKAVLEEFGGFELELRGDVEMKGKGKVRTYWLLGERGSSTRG
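Compound pre-incubated 30 min at room temperature on GloSensor-loaded HEK293 cells stably carrying hNpr1 and the pGS-40F cGMP biosensor. Stimulation uses hNppA at 0.1 nM final; luminescence is taken at baseline and 20 min post-agonist.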
A number is an active result. Unless noted, the call rests on the fitted dose curve; in most records, active means well fitted curve in the direction sought with a large enough effect; inconclusive means small, poorly fitted or top-dose-only effect, or another doubt; inactive means no such curve, though single readings can be large; an effect the other way counts as inactive or inconclusive.

For COc1ccc2nc(C[C@@H]3C[C@@H](C(C)C)[C@H](CNC(=O)COCC(=O)O)C=C3C)[nH]c2c1 the results were HEK cytotox inactive, Luciferase inh inactive, NIH3T3 tox inactive and hNpr1 antagonist inactive.
For COc1ccccc1CN1CC(O)CN(C(=O)c2ccc(SC)cc2)CC1=O (centres undefined) the results were HEK cytotox inconclusive and NIH3T3 tox inactive.
Screening CC(=O)Nc1ccc(-c2ccc(=O)n3c2[C@@H]2C[C@@H](CN(S(=O)(=O)c4ccc(Cl)cc4)C2)C3)cc1 returned HEK cytotox 14µM, Luciferase inh inactive, NIH3T3 tox inactive and hNpr1 antagonist inactive.
COc1ccc(Cn2c3c(c(=O)n2Cc2ccccc2)CCN(CC2CCOC2)C3)cc1 (centres undefined) was read as HEK cytotox inactive, Luciferase inh inactive, NIH3T3 tox 28.2µM and hNpr1 antagonist inactive.
Cc1noc(C)c1-c1cc2c(cc(C)n2C)c(-c2cccc([S+](C)(=O)[O-])c2)n1 was read as HEK cytotox inconclusive, Luciferase inh inactive, NIH3T3 tox 14µM and hNpr1 antagonist inactive.
COC(=O)c1ccc2nc(C[C@@H]3C[C@@H](C(C)C)[C@H](CNC(=O)C4CCC4)C=C3C)[nH]c2c1 was read as HEK cytotox inconclusive, Luciferase inh inactive, NIH3T3 tox inconclusive and hNpr1 antagonist inactive.
Screening Cc1noc(C)c1-c1cc2cc(C(C)C)oc2c(NCCN2CCOCC2)n1 returned HEK cytotox inconclusive, Luciferase inh inactive, NIH3T3 tox inconclusive and hNpr1 antagonist inactive.
CC(C)CN(CC(C)C)C[C@H]1O[C@H](Cc2cc(COc3ccccc3)on2)CC[C@@H]1O was read as HEK cytotox 100µM, Luciferase inh inactive, NIH3T3 tox 100µM and hNpr1 antagonist inactive.
Screening CCCNC(=O)CCC1CCN(C(=O)c2ccccc2F)CC1 returned HEK cytotox inactive, Luciferase inh 40µM, NIH3T3 tox inactive and hNpr1 antagonist inactive.
Screening COc1ccc(OCc2cc(C(=O)NC(CO)C(C)C)no2)c2ccccc12 (centres undefined) returned HEK cytotox inconclusive, Luciferase inh inactive, NIH3T3 tox inconclusive and hNpr1 antagonist inactive.
O=C(NCc1ccc(F)c(F)c1)c1ccc2nnc(-c3cccc(C(F)(F)F)c3)n2c1 was read as HEK cytotox 31.6µM and NIH3T3 tox 25.1µM.
Screening CCOC(=O)C1=C(C)N(Cc2ccc(C(=O)N3CCCCC3)cc2)C(=O)CC1c1cccc(C)c1 (centres undefined) returned HEK cytotox 40µM, Luciferase inh inactive, NIH3T3 tox inconclusive and hNpr1 antagonist inconclusive.
Screening Cc1ccc(C(=O)N2CCN(C(=O)c3nnn4c3COC(c3ccccc3)C4)CC2)c(C)c1 (centres undefined) returned HEK cytotox inconclusive, Luciferase inh inactive, NIH3T3 tox inconclusive and hNpr1 antagonist inconclusive.
CCCS(=O)(=O)N1CCC2(CC1)CCC(O)(CN1CCCC1)CC2 was read as HEK cytotox inconclusive and NIH3T3 tox inactive.
For O=C(c1ccccc1)N1Cc2[nH]cnc2C[C@H]1c1nc(-c2ccc(Cl)cc2)no1 the results were HEK cytotox inconclusive, Luciferase inh inactive, NIH3T3 tox inconclusive and hNpr1 antagonist inactive.
For Cc1cc(C)n(CC(=O)N2CC(N(C)Cc3cccnc3)C2)n1 the results were HEK cytotox inactive, Luciferase inh 35µM, NIH3T3 tox inactive and hNpr1 antagonist inactive.
For Cc1ccc(-c2nnc3ccc(NC4CCCCC4)nn23)nc1 the results were HEK cytotox 71µM, Luciferase inh inactive, NIH3T3 tox inconclusive and hNpr1 antagonist inactive.
`CCC1c2nccn2CCCN1C(=O)c1ccc(OC)nc1OC` (centres undefined) gave HEK cytotox inactive, Luciferase inh inactive, NIH3T3 tox inactive and hNpr1 antagonist inactive.
`O=C([C@H]1CCCN1C(=O)c1ccc(C(F)(F)F)cc1)N1CCC(N2CCOC2=O)CC1` gave HEK cytotox inactive and NIH3T3 tox inactive.
For CC(=O)Oc1ccccc1C(=O)Nc1ccc2c(c1)CN(Cc1ccc(Cl)cc1)C(=O)C(C)O2 (centres undefined) the results were HEK cytotox inconclusive, Luciferase inh inactive, NIH3T3 tox 25µM and hNpr1 antagonist inconclusive.
`COc1ccccc1Nc1ccnc(N2CCCC(C(=O)NCc3ccc(Cl)cc3)C2)n1` (centres undefined) gave HEK cytotox 11µM and NIH3T3 tox inconclusive.
For O=C(c1ccc2[nH]ccc2c1)N1CCC(n2cc(-c3nc(-c4ccccc4)no3)nn2)C1 (centres undefined) the results were HEK cytotox 15.8µM, Luciferase inh inconclusive, NIH3T3 tox inconclusive and hNpr1 antagonist 7.94µM.
For CCOCC1(C)COc2ccc(C(=O)Nc3ccccn3)cc2N1 (centres undefined) the results were HEK cytotox inconclusive, Luciferase inh 16µM, NIH3T3 tox inconclusive and hNpr1 antagonist inconclusive.
`CCCC(O)CN1CCC(=O)N(Cc2ccccc2)Cc2ccccc21` (centres undefined) gave HEK cytotox inconclusive and NIH3T3 tox inactive.
CCN1c2cc(C(=O)Nc3ccc(F)cc3)ccc2C(=O)N2CCCC21 (centres undefined) was read as HEK cytotox inconclusive, Luciferase inh inactive, NIH3T3 tox inactive and hNpr1 antagonist inactive.
Screening Cc1ccc(-c2cccc(CN)c2)cc1Cl returned HEK cytotox inconclusive and NIH3T3 tox 28µM.
CC(=O)N(C1CC1)C1CCOC2(CCN(C(=O)c3ccco3)CC2)C1 (centres undefined) was read as HEK cytotox inactive and NIH3T3 tox inactive.
Screening CS(=O)(=O)c1ccc(CN2CCOC[C@H]2c2ncc(-c3ccc(Cl)cc3)[nH]2)cc1 returned HEK cytotox inactive, Luciferase inh inactive, NIH3T3 tox inconclusive and hNpr1 antagonist inactive.
CC1(C(=O)NC2CC2)CCCc2cnc(Nc3ccccc3)nc21 (centres undefined) was read as HEK cytotox inconclusive, Luciferase inh inactive, NIH3T3 tox inactive and hNpr1 antagonist inactive.
Screening O=C(c1ccc(F)cc1)N1CCC2(CC1)CCN(CCc1ccccc1)c1ccccc1O2 returned HEK cytotox 40µM, Luciferase inh inactive, NIH3T3 tox inconclusive and hNpr1 antagonist inactive.
COc1ccccc1NC(=O)c1cc2c(n1C)CCN(Cc1ccc(F)cc1)C2 was read as HEK cytotox 31.6µM, Luciferase inh 15.8µM, NIH3T3 tox inconclusive and hNpr1 antagonist inactive.
`COc1ccc(Nc2cnc3ccc(-c4ccc(F)cc4)nn23)cc1` gave HEK cytotox inconclusive, Luciferase inh inactive, NIH3T3 tox inconclusive and hNpr1 antagonist inactive.
Screening Cc1nc2c(c(-c3ccc(Cl)cc3)n1)CN([S+](=O)([O-])c1ccsc1)CC2 returned HEK cytotox inactive, Luciferase inh inactive, NIH3T3 tox 22µM and hNpr1 antagonist inactive.
